{"source": "PubChem BioAssay", "data": [{"target": "Albumin (Bos taurus) (UniProt P02769)", "sequence (P02769 whole entry, looked up)": "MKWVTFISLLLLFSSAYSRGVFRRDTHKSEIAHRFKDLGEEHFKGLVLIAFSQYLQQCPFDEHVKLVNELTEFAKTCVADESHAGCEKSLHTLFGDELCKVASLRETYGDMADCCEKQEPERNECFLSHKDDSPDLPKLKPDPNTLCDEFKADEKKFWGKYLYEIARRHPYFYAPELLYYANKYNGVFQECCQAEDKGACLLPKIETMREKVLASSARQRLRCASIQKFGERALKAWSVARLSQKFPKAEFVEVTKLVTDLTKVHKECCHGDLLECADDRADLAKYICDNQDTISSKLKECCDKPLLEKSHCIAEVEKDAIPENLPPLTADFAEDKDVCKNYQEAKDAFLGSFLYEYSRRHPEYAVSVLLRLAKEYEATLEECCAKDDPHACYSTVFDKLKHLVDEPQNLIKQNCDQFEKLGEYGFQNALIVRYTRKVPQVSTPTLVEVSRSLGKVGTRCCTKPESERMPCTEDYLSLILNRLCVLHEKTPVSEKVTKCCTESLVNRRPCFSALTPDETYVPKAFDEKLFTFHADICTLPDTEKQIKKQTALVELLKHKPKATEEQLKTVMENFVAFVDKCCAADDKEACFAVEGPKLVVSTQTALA", "assay": "compounds binding labelled BSA control protein – biochemical, small-molecule microarray, Alexa647 label, 635/667 nm fluorescence, artefact control for SMM control protein annotation, profiling panel (AID 1118);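 note: score merges 667 nm emission intensity and signal-to-noise per printed compound spot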", "conditions": "BSA-A647 binding, fluorescence 635 nm, higher = more signal", "values": [{"smiles": "COc1cc(C(O)C2C=CC3C(=O)N(C)C(=O)C3N2Nc2ccccc2)cc(OC)c1OC", "note": "(configuration not stated)", "composite z-score": 0.785}, {"smiles": "[N-]=[N+]=NCc1ccccc1[C@H]1OC(c2ccc(OCCCO)cc2)=N[C@@]1(Cc1ccccc1N=[N+]=[N-])C(=O)NCC(O)CO", "note": "(some centres not stated)", "composite z-score": 0.992}, {"smiles": "COC(=O)[C@@]1(Cc2ccc(OC)cc2)[C@H]2c3cc(C(=O)N(C)C)n(Cc4ccc(OC(F)(F)F)cc4)c3C[C@H]2CN1C(=O)c1ccccc1", "composite z-score": 0.953}, {"smiles": "C=C(/C(=C/C[C@H](OC(C)=O)c1ccc(CO)o1)c1cnc2ccccc2c1)C(C)C", "composite z-score": 0.899}, {"smiles": "Cc1ccc(S[C@]2(C(=O)NCc3ccccc3)CC(=O)N(C3CCCCC3)[C@@H]2c2ccc(CO)cc2I)cc1", "composite z-score": 0.0863}, {"smiles": "COc1ccc([Si](C)(C)[C@@H]2[C@@H](CC(=O)N3Cc4ccccc4C[C@H]3CO)O[C@]3(C(=O)N(Cc4ccc(N5C(=O)c6cccc7cccc5c67)cc4)c4ccccc43)[C@H]2C)cc1", "composite z-score": -0.604}, {"smiles": "CCOC(=O)C[C@H]1[C@H](OC(=O)c2ccccc2-c2ccccc2)[C@@H](NC(=O)c2ccc3ccccc3n2)c2cc(OCCCO)ccc2N1C(=O)Cc1ccc(OC)cc1", "composite z-score": 0.505}, {"smiles": "CCOc1cc(C(O)C2C=CC3C(=O)NC(=O)C3N2Nc2ccc(Cl)cc2Cl)ccc1O", "note": "(configuration not stated)", "composite z-score": -0.671}, {"smiles": "Cc1ccc(NN2C(C(O)c3c(F)cccc3Cl)C=CC3C(=O)N(C4CCCCC4)C(=O)C32)cc1", "note": "(configuration not stated)", "composite z-score": 0.979}, {"smiles": "CCOC(=O)C[C@H]1[C@H](OC(=O)c2ccc(-c3ccccc3)cc2)[C@@H](NC(=O)CC(C)C)c2cc(OCCCO)ccc2N1C(=O)c1ccc2ccccc2n1", "composite z-score": 0.363}, {"smiles": "COC(=O)[C@@]1(Cc2ccccc2)[C@H]2c3cc(C(=O)N4CCCC4)n(CCc4ccccn4)c3C[C@H]2CN1C(=O)c1ccccc1", "composite z-score": 1.06}, {"smiles": "Cc1ccc(S[C@]2(C(=O)NC(C)C)CC(=O)N(Cc3cc(C(F)(F)F)cc(C(F)(F)F)c3)[C@@H]2c2ccc(CO)cc2)cc1", "composite z-score": -0.0844}]}]}
